Drawing on PubChem BioAssay (NCATS), this text covers Potency, viability (% of DMSO) and viability, % of DMSO for 33 compounds.

Records with an inconclusive call do not appear. A number with no mark means an inactive call. Active and inactive are the calls of the source. Calls come from the whole dose curve; as a rule, active = well fitted cell-killing curve with a large enough effect; inconclusive = small, poorly fitted or top-dose-only effect, or effect the other way; inactive = no such curve, though single readings can be large or run the other way.
Potency is the fitted concentration of half-maximal effect.

The first assay is described as follows: Quantitative High-Throughput drug screen in 47 multiple myeloma cell lines against the NCATS MIPE library collection: KMS27_JCRB cell viability assay (AID 1918970). Note: nearly all actives have a fitted effect of over 30% in size. To be noted: KMS27 myeloma cells, CellTiter-Glo ATP viability, 48 h; series mostly up to 45.8 µM. Summed up:
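CellTiter-Glo luminescence after 48 h drug exposure at 37 °C; 500 cells/well, 1536-well format, pin-tool compound addition; DMSO = 100%, media-only = 0% viability.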
In general terms: ATP-based viability assays read luminescence as a measure of living cells.
As to `O=C(Nc1ncc(-c2cc(C(F)F)nn2-c2c(Cl)cccc2Cl)s1)C1CC1`, the Potency was 83.3 nM (active). On to `Cc1[nH]nc2ccc(-c3cncc(OC[C@@H](N)Cc4ccccc4)c3)cc12`, for which the Potency was 2090 nM (active). As for `Nc1ncnc2c1c(-c1cccc(OCc3ccccc3)c1)cn2C1CC(CN2CCCC2)C1` (stereo not drawn), the Potency was 18700 nM (active). `COc1cc(C)c(Sc2cnc(NC(=O)c3ccc(CNC(C)C(C)C)cc3)s2)cc1C(=O)N1CCN(C(C)=O)CC1` (stereo not drawn): the Potency entry is “inactive”. For the compound `COc1cc2c(Oc3ccc(-c4cnc(Nc5ccc(F)cc5)n(C)c4=O)cc3F)ccnc2cc1OCCCN1CCOCC1`, the Potency was 1180 nM (active). For `C[C@@H]1COC(Nc2ccc3ncnc(Nc4ccc(OCc5nccs5)c(Cl)c4)c3c2)=N1`, the Potency is 9350 nM (active). As for `COc1cc2c(NC3CCN(C(C)C)CC3)nc(C3CCCCC3)nc2cc1OCCCN1CCCC1`, the Potency was 7430 nM (active). Turning to `Cc1cc(C(=O)N2CCN(c3cccc(Cl)c3)CC2)n(-c2ccccc2)n1`, the Potency was 148 nM (active). The same measure, in the same setting: to `Cn1cc(-c2[nH]c3cc(NC(=O)[C@H](N)C4CCCCC4)cc4c3c2C=NNC4=O)cn1` belongs 148 nM (active); to `CNC(=O)c1ccccc1Nc1nc(Nc2ccc(N3CCOCC3)cc2OC)ncc1Cl`, 132 nM (active); to `CC(C)c1ccccc1Cc1cc(C(=O)Nc2ccc(S(=O)(=O)c3ccccc3C(C)(C)C)cc2)c(O)c(O)c1O`, “inactive”. On to `Nc1ccn([C@@H]2O[C@H](CO)[C@H](O)C2(F)F)c(=O)n1`, for which the Potency was 52.6 nM (active). `O=C(CCCCCCC(=O)Nc1ccc([C@H]2O[C@@H](CSc3nc(-c4ccccc4)c(-c4ccccc4)o3)C[C@@H](c3ccc(CO)cc3)O2)cc1)NO`: the Potency result is “inactive”. Turning to `CCS(=O)(=O)c1cccc(-c2cc(C(=O)NC3CCN(C)CC3)c(C)c3[nH]c4ncc(C)cc4c23)c1`, the Potency was 1320 nM (active). The same measure, in the same setting: to `COc1cc2ncnc(Nc3ccc(F)c(Cl)c3)c2cc1NC(=O)C=CCN1CCCCC1` belongs 4180 nM (active); to `C#Cc1cccc(Nc2ncnc3cc(OC)c(OCCCCCCC(=O)NO)cc23)c1`, 74.3 nM (active). With `CC=C1NC(=O)[C@H]2CSSCCC=C[C@H](CC(=O)N[C@H](C(C)C)C(=O)N2)OC(=O)[C@H](C(C)C)NC1=O`, the Potency was 1 nM (active). Consider `O=c1[nH]nc(Sc2ncc([N+](=O)[O-])s2)n1-c1ccc2c(c1)OCCO2`, for which the Potency was 6620 nM (active).

As to `CC[C@@]1(O)C(=O)OCc2c1cc1n(c2=O)Cc2cc3cc(O)ccc3nc2-1`, the Potency is 18.7 nM (active).

For the compound `COc1ccc(-c2cc3c(C)nc(N)nc3n(C3CCC(OCCO)CC3)c2=O)cn1` (stereo not drawn), the Potency was 26.4 nM (active). In the case of `OCc1ccc(-c2ccc(-c3ccc(CO)s3)o2)s1`, the Potency is 11.8 nM (active). In the case of `CN1CCN(c2cc(C(=O)Nc3ccc4c(c3)-c3c(c(C(N)=O)nn3-c3ccc(F)cc3)CC4)c(Cl)cn2)CC1`, the Potency was 7430 nM (active). Still for that read-out and setting: with `Cc1cnc(Nc2ccc(F)cc2Cl)nc1-c1c[nH]c(C(=O)N[C@H](CO)c2cccc(Cl)c2)c1` the figure was 6620 nM (active). In the case of `COc1ccc(CC2c3cc(OC)c(OC)cc3CC[N+]2(C)CCC(=O)OCCCCCOC(=O)CC[N+]2(C)CCc3cc(OC)c(OC)cc3C2Cc2ccc(OC)c(OC)c2)cc1OC` (stereo not drawn), the viability (% of DMSO) is 108% [at 5.15 µM]. For the compound `CN(C)CC=CC(=O)Nc1cc2c(Nc3ccc(F)c(Cl)c3)ncnc2cc1O[C@H]1CCOC1`, the Potency is 2640 nM (active). With `CC(C)c1cc(C(=O)N2Cc3ccc(CN4CCN(C)CC4)cc3C2)c(O)cc1O`, the Potency was 132 nM (active).

For the compound `Nc1ncnc2c1c(-c1cnc3[nH]ccc3c1)nn2C1CCCC1`, the Potency is 209 nM (active). Still for that read-out and setting: to `NC1(Cc2ccc(Cl)cc2)CCN(c2ncnc3[nH]ccc23)CC1` belongs 4690 nM (active); to `Nc1cc(C(F)(F)F)c(-c2cc(N3CCOCC3)nc(N3CCOCC3)n2)cn1`, 209 nM (active); to `COc1cccc2c(NCc3ccccc3)nc(-n3c(N)nc4ccccc43)nc12`, 1050 nM (active).

A short description of another assay: Quantitative High-Throughput drug screen in 47 multiple myeloma cell lines against the NCATS MIPE library collection: KMS12BM_JCRB cell viability assay (AID 1918971). Note: nearly all actives have a fitted effect of over 35% in size. To be noted: KMS12BM myeloma viability, CellTiter-Glo ATP, 48 h; series mostly up to 45.8 µM. A digest of the protocol: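 Myeloma cell lines, 500 cells per well, exposed to MIPE 4.0 library compounds for 48 h at 37C, 5% CO2. Viability from ATP by CellTiter-Glo luminescence; normalised to DMSO (100%) and media-only (0%) wells.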
As for `O=C(Nc1ncc(-c2cc(C(F)F)nn2-c2c(Cl)cccc2Cl)s1)C1CC1`, the Potency is 1050 nM (active).

For `Cc1[nH]nc2ccc(-c3cncc(OC[C@@H](N)Cc4ccccc4)c3)cc12`, the Potency is 4180 nM (active). As for `Nc1ncnc2c1c(-c1cccc(OCc3ccccc3)c1)cn2C1CC(CN2CCCC2)C1` (stereo not drawn), the Potency is 23500 nM (active). Same read-out and setting: with `COc1cc(C)c(Sc2cnc(NC(=O)c3ccc(CNC(C)C(C)C)cc3)s2)cc1C(=O)N1CCN(C(C)=O)CC1` (stereo not drawn) the figure was 14800 nM (active). `COc1cc2c(Oc3ccc(-c4cnc(Nc5ccc(F)cc5)n(C)c4=O)cc3F)ccnc2cc1OCCCN1CCOCC1`: the Potency was 20900 nM (active). The same measure, in the same setting: with `C[C@@H]1COC(Nc2ccc3ncnc(Nc4ccc(OCc5nccs5)c(Cl)c4)c3c2)=N1` the figure was 14800 nM (active); with `COc1cc2c(NC3CCN(C(C)C)CC3)nc(C3CCCCC3)nc2cc1OCCCN1CCCC1`, 7430 nM (active). On the same count and under the same terms, to `Cc1cc(C(=O)N2CCN(c3cccc(Cl)c3)CC2)n(-c2ccccc2)n1` belongs 264 nM (active); to `O=C(Cc1ccc(-c2ccc(OCCN3CCOCC3)cc2)cn1)NCc1ccccc1`, 37.2 nM (active). In the case of `Cn1cc(-c2[nH]c3cc(NC(=O)[C@H](N)C4CCCCC4)cc4c3c2C=NNC4=O)cn1`, the Potency was 1050 nM (active). Consider `CNC(=O)c1ccccc1Nc1nc(Nc2ccc(N3CCOCC3)cc2OC)ncc1Cl`, for which the Potency was 13200 nM (active). As for `CC(C)c1ccccc1Cc1cc(C(=O)Nc2ccc(S(=O)(=O)c3ccccc3C(C)(C)C)cc2)c(O)c(O)c1O`, the Potency was 3720 nM (active). As for `Nc1ccn([C@@H]2O[C@H](CO)[C@H](O)C2(F)F)c(=O)n1`, the Potency was 26.4 nM (active). For the compound `O=C(CCCCCCC(=O)Nc1ccc([C@H]2O[C@@H](CSc3nc(-c4ccccc4)c(-c4ccccc4)o3)C[C@@H](c3ccc(CO)cc3)O2)cc1)NO`, the Potency is 11800 nM (active). Consider `CCS(=O)(=O)c1cccc(-c2cc(C(=O)NC3CCN(C)CC3)c(C)c3[nH]c4ncc(C)cc4c23)c1`, for which the Potency is 5900 nM (active). In the case of `COc1cc2ncnc(Nc3ccc(F)c(Cl)c3)c2cc1NC(=O)C=CCN1CCCCC1`, the Potency was 18700 nM (active). In the case of `C#Cc1cccc(Nc2ncnc3cc(OC)c(OCCCCCCC(=O)NO)cc23)c1`, the Potency is 66.2 nM (active). As to `CC=C1NC(=O)[C@H]2CSSCCC=C[C@H](CC(=O)N[C@H](C(C)C)C(=O)N2)OC(=O)[C@H](C(C)C)NC1=O`, the Potency is 10.5 nM (active). Regarding `O=c1[nH]nc(Sc2ncc([N+](=O)[O-])s2)n1-c1ccc2c(c1)OCCO2`, the Potency was 4690 nM (active).

For the compound `CC[C@@]1(O)C(=O)OCc2c1cc1n(c2=O)Cc2cc3cc(O)ccc3nc2-1`, the Potency is 526 nM (active). For the compound `COc1ccc(-c2cc3c(C)nc(N)nc3n(C3CCC(OCCO)CC3)c2=O)cn1` (stereo not drawn), the Potency was 59 nM (active). On to `OCc1ccc(-c2ccc(-c3ccc(CO)s3)o2)s1`, for which the Potency was 23500 nM (active). For the compound `CN1CCN(c2cc(C(=O)Nc3ccc4c(c3)-c3c(c(C(N)=O)nn3-c3ccc(F)cc3)CC4)c(Cl)cn2)CC1`, the Potency was 23500 nM (active).

Take `Cc1cnc(Nc2ccc(F)cc2Cl)nc1-c1c[nH]c(C(=O)N[C@H](CO)c2cccc(Cl)c2)c1`: the Potency is 23500 nM (active). `COc1ccc(CC2c3cc(OC)c(OC)cc3CC[N+]2(C)CCC(=O)OCCCCCOC(=O)CC[N+]2(C)CCc3cc(OC)c(OC)cc3C2Cc2ccc(OC)c(OC)c2)cc1OC` (stereo not drawn): the viability, % of DMSO is 113% [at 5.15 µM].

With `CN(C)CC=CC(=O)Nc1cc2c(Nc3ccc(F)c(Cl)c3)ncnc2cc1O[C@H]1CCOC1`, the Potency was 16600 nM (active).

As to `CC(C)c1cc(C(=O)N2Cc3ccc(CN4CCN(C)CC4)cc3C2)c(O)cc1O`, the Potency was 264 nM (active). `N#CCNC(=O)c1ccc(-c2ccnc(Nc3ccc(N4CCOCC4)cc3)n2)cc1`: the Potency was 14800 nM (active).

For `Nc1ncnc2c1c(-c1cnc3[nH]ccc3c1)nn2C1CCCC1`, the Potency is 743 nM (active). Take `NC1(Cc2ccc(Cl)cc2)CCN(c2ncnc3[nH]ccc23)CC1`: the Potency is 18700 nM (active). The same measure, in the same setting: to `COc1ccc2c(c1)CC[C@@H](CN(C)CC(=O)O)[C@H]2c1ccccc1` belongs 2090 nM (active); to `Nc1cc(C(F)(F)F)c(-c2cc(N3CCOCC3)nc(N3CCOCC3)n2)cn1`, 1050 nM (active).

`COc1cccc2c(NCc3ccccc3)nc(-n3c(N)nc4ccccc43)nc12`: the Potency was 9350 nM (active).
